The panel holds about 83,000 compounds, 20% with a hit somewhere; the sample as a whole holds those more often.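 Cell lines were cultured in 96-well plates, exposed to a single compound concentration, and assessed for percent growth 48 hours later.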 Unmarked numbers belong to inactive results. The source made the active and inactive calls. How the source made its calls: active means growth percent below 10; inactive means the rest.

These results are taken from PubChem BioAssay (NCI).

Some test systems named below: DU-145 prostate; K-562 leukemia; MALME-3M melanoma; MDA-MB-231 breast; RXF 393 renal; SF-268 CNS; SF-295 CNS; SF-539 CNS; M14 melanoma.
What all share (assay): NCI-60 one-dose screen, 48 h (100 = growth as untreated, 0 = no growth, -100 = all killed)
Holding throughout (details): 10 µM unless noted

On to `COc1cc(/C(Cl)=C/C=C/C(=O)c2c(C)[n+]([O-])c3ccc(Cl)cc3[n+]2[O-])cc(OC)c1OC`, for which the growth in the assay with DU-145 prostate was 67.8%; with K-562 leukemia it was 13.3%; with MALME-3M melanoma it was 65.7%; with MDA-MB-231 breast, 30.1%; in the assay with RXF 393 renal, 47.9%; in the assay on SF-268 CNS, -20.1% (active). In addition, the results for the growth in the assay on SF-295 CNS, in the assay with SF-539 CNS and with M14 melanoma were 36.4%, 24.3% and 43.4%, respectively.

Turning to `COc1ccc(/C=C2\CCc3ccccc3C2=O)cc1`, the growth is 98.2% in the assay with DU-145 prostate; 20.7% in the assay on K-562 leukemia; 86.1% in the assay with MALME-3M melanoma; 87.3% in the assay with MDA-MB-231 breast; 103% in the assay on RXF 393 renal; 100% with SF-268 CNS. Moreover, the growth with SF-295 CNS was 32.5%; in the assay with SF-539 CNS, 105%; in the assay with M14 melanoma, 99.2%.

As to `O=C1/C(=C/c2ccc(F)cc2)Cc2ccccc21`, the growth with DU-145 prostate was 104%; with K-562 leukemia, 110%; in the assay on MALME-3M melanoma, 107%; with MDA-MB-231 breast, 107%; in the assay with RXF 393 renal it was 99.6%; with SF-268 CNS, 110%. For the same molecule, the results for the growth with SF-295 CNS, with SF-539 CNS and with M14 melanoma were 90.8%, 107% and 103%, respectively.

For `COc1cc(OC)c2c(c1Cl)O[C@]1(C2=O)C(OCc2ccccc2)=CC(=O)C[C@H]1C`, the growth in the assay on DU-145 prostate is 14.7%; in the assay on K-562 leukemia, 2.98% (active); with MALME-3M melanoma, -42.4% (active); with MDA-MB-231 breast, 12.9%; with RXF 393 renal, 0.23% (active); in the assay on SF-268 CNS it was 21.3%. In addition, the values for the growth in the assay with SF-295 CNS, in the assay on SF-539 CNS and in the assay with M14 melanoma were -58% (active), -16.4% (active) and 2.91% (active), respectively.

`O=c1ncc(-c2ccc(C(F)(F)F)cc2)c(NC2CCCCCC2)[nH]1`: the growth with DU-145 prostate is 78.5%; in the assay on K-562 leukemia, 30%; in the assay on MALME-3M melanoma it was -26.4% (active); in the assay on MDA-MB-231 breast, 79%; in the assay on RXF 393 renal it was 76.4%; with SF-268 CNS it was 62.3%. Moreover, the values for the growth with SF-295 CNS, in the assay on SF-539 CNS and with M14 melanoma were 3% (active), 91.7% and 34.8%, respectively.

For the molecule `CC(=O)c1nn(-c2ccccc2)c(=Nc2ccccc2)cc1C`, the growth in the assay with DU-145 prostate was 107%; with K-562 leukemia, 97.3%; in the assay on MALME-3M melanoma, 120%; with MDA-MB-231 breast, 90.2%; in the assay with RXF 393 renal, 102%; with SF-268 CNS it was 114%. The figures for the growth with SF-295 CNS, in the assay with SF-539 CNS and with M14 melanoma were 86.9%, 107% and 120%, respectively.

On to `O=C(Nc1nc(-c2ccc(Cl)cc2)cs1)c1cc(-c2ccc(Br)cc2)nc2ccc(Cl)cc12`, for which the growth in the assay on DU-145 prostate is 55.6%; with K-562 leukemia it was 25.2%; in the assay with MALME-3M melanoma, 44.6%; in the assay on MDA-MB-231 breast it was 37.8%; in the assay with RXF 393 renal, 98.6%; with SF-268 CNS, 31.6%. The growth was 91% with SF-295 CNS, 2.4% (active) with SF-539 CNS and -16.8% (active) in the assay with M14 melanoma.

With `OCCN1CCN(CCCN2c3ccccc3Sc3ccc(C(F)(F)F)cc32)CC1`, the growth with DU-145 prostate is 58.8%; in the assay with K-562 leukemia it was -55.8% (active); in the assay with MALME-3M melanoma, -66.6% (active); in the assay on MDA-MB-231 breast, 40.8%; with RXF 393 renal, 28.2%; in the assay on SF-268 CNS, 41%. The growth in the assay on SF-295 CNS was -43% (active); in the assay on SF-539 CNS, 33.4%; with M14 melanoma, -80.9% (active).

For the molecule `CCN(Cc1cccc(S(=O)(=O)[O-])c1)c1ccc(C(=C2C=CC(=[N+](CC)Cc3cccc(S(=O)(=O)O)c3)C=C2)c2ccccc2S(=O)(=O)O)cc1`, the growth is 107% in the assay with DU-145 prostate; 90.8% in the assay on K-562 leukemia; 118% in the assay with MALME-3M melanoma; 100% in the assay with MDA-MB-231 breast; 106% in the assay on RXF 393 renal; 94.6% in the assay with SF-268 CNS. For the same molecule, the values for the growth in the assay on SF-295 CNS, in the assay on SF-539 CNS and in the assay on M14 melanoma were 94.5%, 97.4% and 98.4%, respectively.

Take `Cc1nn(-c2ccccc2)c2nc(N)c(C3=NCCO3)nc12`: the growth with DU-145 prostate was 114%; with K-562 leukemia, 102%; with MALME-3M melanoma it was 88.6%; with MDA-MB-231 breast, 87%; in the assay on RXF 393 renal, 108%; in the assay on SF-268 CNS, 111%. Also, the growth with SF-295 CNS was 90.8%; in the assay with SF-539 CNS it was 99.6%; in the assay with M14 melanoma, 105%.

`CC(NC(N)=S)c1ccccc1` (stereo unspecified): the growth with DU-145 prostate was 115%; in the assay on K-562 leukemia, 94.6%; in the assay with MALME-3M melanoma it was 105%; with MDA-MB-231 breast, 91.9%; with RXF 393 renal it was 98%; in the assay on SF-268 CNS, 106%. Besides, the growth with SF-295 CNS is 101%; in the assay on SF-539 CNS it was 96.1%; in the assay on M14 melanoma, 104%.

Turning to `Cc1ncc(C(=O)Nc2ccc(CN3CCN(C)CC3)c(C(F)(F)F)c2)cc1C#Cc1cncc2ncccc12`, the growth is 66.9% with DU-145 prostate; -10.7% (active) in the assay on K-562 leukemia; 0.477% (active) in the assay on MALME-3M melanoma; 21.3% with MDA-MB-231 breast; 36.7% in the assay on RXF 393 renal; 57.7% with SF-268 CNS. Moreover, the growth is 82.6% with SF-295 CNS, 67% in the assay with SF-539 CNS and 5.36% (active) in the assay with M14 melanoma.

Consider `Cc1c2oc3c(C)ccc(C(=O)OC(C)C4NC(=O)C(C(C)C)N(C)C(=O)CN(C)C(=O)C5CCCN5C(=O)C(C(C)C)NC4=O)c3nc-2c(C(=O)OC(C)C2NC(=O)C(C(C)C)N(C)C(=O)CN(C)C(=O)C3CCCN3C(=O)C(C(C)C)NC2=O)c(N)c1=O` (stereo unspecified), for which the growth in the assay with DU-145 prostate is 11.4%; in the assay on K-562 leukemia, 5.53% (active); with MALME-3M melanoma, -37.6% (active); in the assay on MDA-MB-231 breast, 3.61% (active); in the assay with RXF 393 renal, -78.5% (active); in the assay on SF-268 CNS, -5.9% (active). The figures for the growth in the assay on SF-295 CNS, in the assay with SF-539 CNS and in the assay on M14 melanoma were -9.17% (active), -11.4% (active) and -55.7% (active), respectively.

As to `CC(NNC(=S)N1CCCCCC1)c1ccc2ccccc2n1` (stereo unspecified), the growth is 36.2% in the assay with DU-145 prostate; 18.2% in the assay on K-562 leukemia; 29.1% with MALME-3M melanoma; 41.6% in the assay on MDA-MB-231 breast; 58.3% in the assay on RXF 393 renal; 39.7% in the assay with SF-268 CNS. The growth with SF-295 CNS is -10.9% (active); in the assay on SF-539 CNS, 18.6%; in the assay with M14 melanoma it was 21%.
